Screens deposited in PubChem by Sanford-Burnham Center for Chemical Genomics.
CYP2C9 inh: blockers of cytochrome P450 2C9 activity – biochemical, luminescence, ADME assay, primary screen. P11712. 20% of 96,000 active. inhibition, % at 5 µM. CYP2C9 Supersomes, luciferin-H conversion;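 active = blocking of liver enzyme CYP2C9 beyond about 50% at 5 µM, limit read from the data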
Pyk2 oligo antag: antagonists of Pyk2 self-association, primary screen, Q293 cells, FERM NanoBiT luminescence, HTS; Protein-tyrosine kinase 2-beta (Homo sapiens), Q14289; hits give low values; z-score (the deposit names both 25 µM and 10 µM); 0.83% of 99,000 active; AID 1347419, 2020;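 active = Z-score of -3 or lower, scaled per plate to the spread of control and sample wells; inactive = z-score above -3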;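 also: negative z-score means lost luminescence so less FERM oligomerization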
Target sequence (Q14289 whole entry, looked up): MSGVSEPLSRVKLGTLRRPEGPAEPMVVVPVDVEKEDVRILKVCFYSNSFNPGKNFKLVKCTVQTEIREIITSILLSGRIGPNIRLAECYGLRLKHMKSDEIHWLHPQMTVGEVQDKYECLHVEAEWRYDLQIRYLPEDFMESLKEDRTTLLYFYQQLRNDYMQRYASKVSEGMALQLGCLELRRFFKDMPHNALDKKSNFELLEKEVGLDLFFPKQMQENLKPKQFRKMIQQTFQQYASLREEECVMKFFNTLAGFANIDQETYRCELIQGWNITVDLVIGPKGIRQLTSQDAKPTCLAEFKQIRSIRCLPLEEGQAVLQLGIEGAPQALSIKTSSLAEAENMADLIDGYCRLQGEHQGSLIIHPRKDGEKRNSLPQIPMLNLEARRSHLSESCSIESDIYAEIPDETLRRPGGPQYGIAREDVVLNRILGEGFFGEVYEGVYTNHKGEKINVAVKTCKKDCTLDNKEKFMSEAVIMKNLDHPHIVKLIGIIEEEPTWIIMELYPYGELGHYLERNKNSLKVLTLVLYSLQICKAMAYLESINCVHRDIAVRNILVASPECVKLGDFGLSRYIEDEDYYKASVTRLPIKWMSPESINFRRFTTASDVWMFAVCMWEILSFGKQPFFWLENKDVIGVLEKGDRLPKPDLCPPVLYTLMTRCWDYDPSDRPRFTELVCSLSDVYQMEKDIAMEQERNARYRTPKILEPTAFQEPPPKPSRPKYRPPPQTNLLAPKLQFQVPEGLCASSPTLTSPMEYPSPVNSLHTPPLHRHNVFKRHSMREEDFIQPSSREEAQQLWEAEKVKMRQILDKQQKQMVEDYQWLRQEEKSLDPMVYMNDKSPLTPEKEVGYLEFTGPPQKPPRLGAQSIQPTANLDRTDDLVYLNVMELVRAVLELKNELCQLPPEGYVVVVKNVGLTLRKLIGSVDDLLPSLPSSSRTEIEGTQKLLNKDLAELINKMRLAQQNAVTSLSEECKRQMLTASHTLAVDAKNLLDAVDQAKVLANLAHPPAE
CYP2C9 act: human CYP2C9 activators, primary screen, biochemical, luminescence; Cytochrome P450 2C9 (Homo sapiens), P11712; recombinant CYP2C9, luciferin-H conversion; hits give high values; factor 1 = untreated enzyme, 0 = blocked; activation factor at 5 µM; 1.4% of 96,000 active; AID 1024, 2008;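 active = activation factor of 2 or more for CYP2C9 at a 5 µM dose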
CYP2C19 act: human CYP2C19 activators, primary screen, biochemical, luminescence; Cytochrome P450 2C19 (Homo sapiens), P33261; recombinant CYP2C19, luciferin-H EGE luminescence; hits give high values; 0 = fully inhibited enzyme, 1 = untreated enzyme; activation factor at 5 µM; 96,000 tested, under 10 active; AID 1025, 2008;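 active = activation factor of at least 2 at 5 µM in the primary screen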
CYP2C19 inh: blockers of cytochrome P450 2C19 activity – biochemical, luminescence, ADME assay, primary screen. CYP2C19 Supersomes, luciferin-H EGE luminescence, 30 min. inhibition, % at 5 µM. 21% of 96,000 active. AID 778, 2007;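 active = CYP2C19 inhibition above a set limit at 5 µM in the primary screen, cut at about 50% in these data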
Numbers stand for hits; – = inactive; · = not tested or not shown. Rows were chosen to be rich in hits. Some 28% of all compounds tested hit in one or more screens of this group.

SMILES | CYP2C9 inh | Pyk2 oligo antag | CYP2C9 act | CYP2C19 act | CYP2C19 inh
CS(=O)(=O)Nc1ccc(C(=O)N2CCCCC2)cc1 | – | – | – | – | –
CC(=O)Nc1nonc1NC(=O)CSC1=NCCS1 | – | – | – | – | –
Cn1c(=O)[nH]c(=O)c2c1nc(N1CCN(Cc3ccccc3)CC1)n2CCCc1ccccc1 | – | – | – | – | 87.6
c1ccc(-n2nnnc2-n2nnc3ccccc32)cc1 | – | – | – | – | 93.9
O=C(CSc1ccc2nnc(-c3ccccn3)n2n1)NCC1CCCO1 (stereo not drawn) | – | · | – | – | –
Cc1ccc(CNC(=O)CSc2nc(N3CCCCC3)nc(N3CCCCC3)n2)cc1 | – | – | – | – | 71
COC(=O)c1cc2sccc2n1CC(=O)Nc1cc(OC)cc(OC)c1 | – | – | – | – | –
CSc1nc2ccc(S(=O)(=O)NC3CCCCC3)cc2s1 | – | – | – | – | 73.5
NS(=O)(=O)c1ccc(NC(=O)CSc2nnc(-c3cnccn3)n2-c2ccccc2)cc1 | – | – | – | – | –
CC1CCCN(S(=O)(=O)c2ccc(NC(=O)CN3CCN(C)CC3)cc2)C1 (stereo not drawn) | – | – | – | – | –
COc1ccc(C(=O)NCC2OCCc3ccccc32)c(O)c1 (stereo not drawn) | 51 | – | – | – | 90
COc1ccc(CCNC(=O)CCC2COc3ccccc3O2)cc1OC (stereo not drawn) | 68 | – | – | – | –
CCOC(=O)N1CCN(C(=O)/C(=C/c2cccc3ccccc23)NC(=O)c2ccc(OC)cc2)CC1 | – | – | – | – | –
COc1ccc(NC(=S)NNC(=O)c2ccccc2OC(F)F)cc1 | 54 | – | – | – | –
CC(=O)c1ccc(NC2OC(C)C(O)C(O)C2O)cc1 (stereo not drawn) | – | – | – | – | –
CCOC(=O)c1ccc(CSc2nnc(N)s2)cc1 | 65 | – | – | – | 70
Cc1nn(-c2ccccc2)c(Cl)c1/C=C(\CC(=O)O)c1nc2ccccc2s1 | 74 | – | – | – | –
Cc1cccc(NC(=O)N2CCC(NC(=O)c3ccccc3C)CC2)c1 | – | – | – | – | –
COc1ccc(C2CC(c3cccc(C)c3)n3ncnc3N2)cc1 (stereo not drawn) | 61.3 | · | – | – | 95.6
COc1ccc(-c2nnn(CC(=O)N3CCN(c4ccccc4OC)CC3)n2)cc1 | · | – | · | · | ·
CC1CCC2(CC1)NC(=S)N(c1ccccc1)N2 (stereo not drawn) | – | – | – | – | 54.2
N#Cc1c(NC(=O)CCn2cnc3ccccc3c2=O)oc(-c2ccccc2)c1-c1ccccc1 | 96 | – | – | – | 81
CO/N=C/NC(=O)c1ccc([N+](=O)[O-])c(CS(=O)(=O)c2ccc(Cl)cc2)c1 | – | – | – | – | –
NC(=O)c1ccc(NS(=O)(=O)c2ccccc2F)cc1 | – | – | – | – | –
Cc1sc(NC(=O)c2ccco2)c(C(c2cccnc2)N2CCN(c3ccc(F)cc3)CC2)c1C (stereo not drawn) | 99 | · | – | – | 95
SMILES | CYP2C9 inh | Pyk2 oligo antag | CYP2C9 act | CYP2C19 act | CYP2C19 inh
C=CCn1c(O)c(CN2CCOCC2)c(C)c(C#N)c1=O | – | – | – | – | –
CC(C)(C)n1nnnc1CN1C2CCC1CC(NC(=O)Nc1ccccc1)C2 (stereo not drawn) | 53.3 | – | – | – | –
O=C(CCN1CCN(c2ccccc2F)CC1)Nc1ccccc1F | 65.7 | – | – | – | 54.4
COCc1nnc(NC(=O)CC(C)c2ccccc2)s1 (stereo not drawn) | – | – | – | – | –
Cc1ccc(C(=O)CC(=O)c2cccc(F)c2)c(O)c1 | 72 | – | – | – | 95
COC(=O)c1ccc(Cl)c(NC(=O)CN2CCC(C)CC2)c1 | – | – | – | – | –
CCCCS(=O)(=O)/C=C\C=C/S(=O)(=O)CCCC | – | – | – | – | –
CCn1nnc(NC(=O)c2ccccc2Br)n1 | – | – | – | – | –
O=C(COC(=O)CCCSc1nc2ccccc2[nH]1)NC(=O)NC1CCCC1 | – | – | – | – | –
CC(C)(C)c1nnc2sc(SCC(=O)c3ccc(Cl)cc3)nn2c1=O | – | – | – | – | –
O=[N+]([O-])c1cc([N+](=O)[O-])c(N2CCCCCC2)cc1NCCO | 70 | – | – | – | –
COC(=O)c1sc(S(=O)(=O)N2CCC(C)CC2)c(C(=O)OC)c1C | – | – | – | – | –
CC(=O)NC(Cc1c[nH]c2ccccc12)C(=O)N1CCc2ccccc2C1 (stereo not drawn) | – | – | – | – | 75
N#Cc1c(NC(=O)CN2C(=O)c3ccccc3C2=O)oc(-c2ccccc2)c1-c1ccccc1 | · | – | · | · | ·
COc1ccc(Cl)cc1NC(=S)NCc1ccccn1 | · | – | · | · | ·
Cc1c(NC(=O)CSc2nnc(-c3cccc(Cl)c3)o2)c(=O)n(-c2ccccc2)n1C | – | – | – | – | –
CC1CCCCN1S(=O)(=O)c1ccc2c(c1)CCN2C(=O)C1CCC1 (stereo not drawn) | – | – | – | – | –
CCCCC(=O)Nc1nc(C)c(-c2csc(Nc3cc(OC)ccc3OC)n2)s1 | 79 | · | – | – | –
COc1ccccc1N(C)S(=O)(=O)c1ccc(C(=O)NC(C)(C)C)cc1 | 73 | – | – | – | –
CCOC(=O)c1c(C)[nH]c(NC(=O)N2CCOCC2)c1C | – | – | – | – | –
O=C(CSc1ncnc2c1cnn2Cc1ccccc1)Nc1ccc2c(c1)OCCO2 | 55 | – | – | – | 58
CCN(CC)S(=O)(=O)c1cc([N+](=O)[O-])ccc1NNC(=O)Nc1ccc(Cl)c(Cl)c1 | 74.2 | – | – | – | –
COc1ccc(CCNc2cc(-c3ccccc3)nc3ncnn23)cc1 | 56 | – | – | – | –
O=C(OCc1nnc(-c2ccccc2)o1)c1ccc2c(c1)OCCO2 | 57.9 | – | – | – | –
CCOC(=O)c1c(C)[nH]c2cc(Br)c(OC)cc12 | – | – | – | – | –
SMILES | CYP2C9 inh | Pyk2 oligo antag | CYP2C9 act | CYP2C19 act | CYP2C19 inh
CC(OC(=O)c1cccs1)C(=O)NCc1ccco1 (stereo not drawn) | – | – | – | – | 85.8
O=C(COc1ccc(S(=O)(=O)N2CCCC2)cc1Cl)N1CCN(c2ccccc2)CC1 | 84.8 | – | – | – | 88.4
COc1ccc(C(=O)NCC(=O)OC2CCCCC2=O)cc1 (stereo not drawn) | – | – | – | – | 81
COc1ccc(CCNC(=O)C23CN(Cc4ccccc4)CC2C(c2ccc([N+](=O)[O-])cc2)=NO3)cc1 (stereo not drawn) | 59 | · | – | – | 81
Cc1ccccc1NS(=O)(=O)c1cc(C(N)=O)ccc1C | – | – | – | – | 97
CC(c1ccco1)N(Cc1ccco1)C(=O)Nc1ccccc1 (stereo not drawn) | – | – | – | – | –
Cn1c(NN)nc2sc3c(c2c1=O)CC(C)(C)OC3 | · | – | · | · | ·
